Laboratory results: PubChem BioAssay (NCI)
Compounds without any hit were thinned out: in the full panel of roughly 83,000, 20% have a hit.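 Method: cells in 96-well plates; compound added at one concentration; 48 h incubation; percent growth measured; values under 10 scored active.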 Activity calls are given as the source filed them.

What was measured:
Assay in all cases: NCI-60 one-dose screen, 48 h (100 = growth as untreated, 0 = no growth, -100 = all killed)
Details in all cases: 10 µM unless noted
[1] = tested on: SR leukemia
[2] = tested on: RPMI-8226 leukemia
[3] = tested on: OVCAR-8 ovarian
[4] = tested on: OVCAR-5 ovarian
[5] = tested on: OVCAR-4 ovarian
[6] = tested on: SK-OV-3 ovarian
[7] = tested on: IGROV1 ovarian
[8] = tested on: OVCAR-3 ovarian
[9] = tested on: HS 578T breast
[10] = tested on: NCI/ADR-RES ovarian
[11] = tested on: T-47D breast
[12] = tested on: BT-549 breast
[13] = tested on: MDA-MB-435 melanoma
[14] = tested on: SW-620 colon
[15] = tested on: MCF7 breast
[16] = tested on: HCT-116 colon
[17] = tested on: HCC-2998 colon
[18] = tested on: KM12 colon

Measured: growth

C/C=C(/C)C(=O)O[C@@H]1CC(C)(C)CC2C34OC(=O)[C@@]21CC[C@@]3(C)[C@]1(C)CCC2C(C)(C)C(=O)CC[C@]2(C)C1C[C@@H]4O (stereo partly drawn)
inactive: [1] 28.5% | [2] 26.2% | [3] 68.6% | [4] 95.3% | [5] 67.1% | [6] 87.8% | [7] 72.6% | [8] 73.7% | [9] 78.3% | [10] 77% | [11] 46.8% | [12] 43.3% | [13] 70.9% | [14] 38.8% | [15] 66.7% | [16] 29.5% | [17] 73.1% | [18] 51.5%

CCOC(=O)c1cc(C(=O)c2cc(OC)cc(OC)c2)n2ncccc12
active: [8] 0.928% | [10] 7.11% | [13] 1.18%
inactive: [1] 32.3% | [2] 28.9% | [3] 38.2% | [4] 92.2% | [5] 71.4% | [6] 19.6% | [7] 56.4% | [9] 31.5% | [11] 32.9% | [12] 18.4% | [14] 18.4% | [15] 24.8% | [16] 13.5% | [17] 66.7% | [18] 27.8%

O=C(Nc1cccc(Cl)c1)Oc1c(Cl)c(Cl)c(Cl)c(Cl)c1Cl
inactive: [1] 96.3% | [2] 95.4% | [3] 98.9% | [4] 95.2% | [5] 89% | [6] 85% | [7] 87.8% | [8] 101% | [9] 82.8% | [10] 103% | [11] 80.1% | [12] 88.5% | [13] 98.7% | [14] 100% | [15] 84.9% | [16] 95.7% | [17] 119% | [18] 102%

COc1ccc(-c2csc(NC(=O)CSc3nc(C)cc(=O)[nH]3)n2)cc1
inactive: [1] 118% | [2] 96% | [3] 102% | [4] 112% | [5] 104% | [6] 102% | [7] 101% | [8] 103% | [9] 96.8% | [10] 96.9% | [11] 89.2% | [12] 86.1% | [13] 108% | [14] 101% | [15] 92.8% | [16] 102% | [17] 117% | [18] 100%

C[C@H]1c2ccccc2CN1CCCOc1cc2c(cc1OCC1CC1)C1(CCCC1)C(N)=N2
inactive: [1] 13.8% | [2] 17.6% | [3] 65.9% | [4] 70.5% | [5] 48.8% | [6] 90.2% | [7] 54.8% | [8] 76.9% | [9] 56% | [10] 68% | [12] 78% | [13] 36.4% | [14] 15% | [15] 22.5% | [18] 49.6%
active: [11] 0.245% | [16] 7.48% | [17] -55.3%

COc1cc(/C=C2\CN(S(=O)(=O)c3ccc(C)cc3)C/C(=C\c3cc(CN4CCCC4)c(O)c(OC)c3)C2=O)cc(CN2CCCC2)c1O
inactive: [5] 12.1% | [6] 33.9% | [10] 77.8% | [11] 40% | [12] 12.7%
active: [1] -19.4% | [2] -34.6% | [3] 8.04% | [4] -2.7% | [7] -20.1% | [8] -27.8% | [9] 9.95% | [13] -76.8% | [14] -68.1% | [15] -25.5% | [16] -91.7% | [18] -63.9%

COc1cc(/C=C/C(=O)c2ccc(-n3cc(CN4CCN(c5cc6c(cc5F)c(=O)c(C(=O)O)cn6C5CC5)CC4)nn3)cc2)cc(OC)c1OC
inactive: [1] 21.3% | [3] 80.7% | [4] 92.7% | [5] 96.7% | [6] 79% | [7] 79.4% | [8] 84.9% | [9] 71.2% | [10] 85.6% | [11] 101% | [12] 92.5% | [13] 81.9% | [14] 85.9% | [15] 61.4% | [16] 17.3% | [17] 83.3% | [18] 87.1%
active: [2] 6.02%

Cc1ccc(S(=O)(=O)N(CCC(=O)O)c2ccccc2)cc1
inactive: [1] 99.3% | [2] 93.2% | [3] 101% | [4] 111% | [5] 114% | [6] 105% | [7] 123% | [8] 110% | [9] 121% | [10] 110% | [11] 100% | [12] 93.2% | [13] 107% | [14] 104% | [15] 91.8% | [16] 95.1% | [17] 112% | [18] 98.9%
